Bioassay records: PubChem, National Center for Advancing Translational Sciences (NCATS)
In the library only some 0.9% were active in any assay of this set; here they are far more common.
L3MBTL1 inh-1: inhibitors of human L3MBTL1 | Q9Y468 | Potency, µM (series often up to 57.1 µM), most hits filed as inhibitors | AID 485360 | 230,000 tested, 0.66% active | AlphaScreen L3MBTL1–H3K9me1 peptide binding; also: nearly all actives have a fitted effect of over 60% in size
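AlphaScreen proximity signal between nickel-chelate acceptor and streptavidin donor beads (final 10 ug/mL) reports binding of 50 nM L3MBTL1 to 75 nM biotin-H3 K9me1 peptide; complex incubated with compounds 30 min at room temperature; cefsulodin titration as control.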
Eya2 phos inh: inhibitors of human Eya2 phosphatase activity; recombinant Eya2, OMFP fluorescence dephosphorylation (OMFP is methylfluorescein phosphate); O00167; 330,000 tested, 0.006% active; Potency, µM (top dose mostly 76.9 µM), usual class: inhibitors
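Eya2 (0.2 uM) preincubated 10 min at ambient with compound, then OMFP substrate added at 50 uM; 10 min reaction in 50 mM HEPES pH 7.5, 50 mM NaCl, 5 uM MgCl2, 0.05% BSA, 1 mM DTT. Fluorescence read at Ex 485/Em 525 nm.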
B2AR arrestin: beta2AR (human) beta-arrestin recruitment activity; P07550; beta-arrestin recruitment to beta2AR, cell-based reporter; Potency, µM (highest dose often 46.1 µM), usual class: activators; 330,000 tested, 0.02% active; also: nearly all actives have a fitted effect of over 65% in size
Target sequence (P07550 whole entry, looked up): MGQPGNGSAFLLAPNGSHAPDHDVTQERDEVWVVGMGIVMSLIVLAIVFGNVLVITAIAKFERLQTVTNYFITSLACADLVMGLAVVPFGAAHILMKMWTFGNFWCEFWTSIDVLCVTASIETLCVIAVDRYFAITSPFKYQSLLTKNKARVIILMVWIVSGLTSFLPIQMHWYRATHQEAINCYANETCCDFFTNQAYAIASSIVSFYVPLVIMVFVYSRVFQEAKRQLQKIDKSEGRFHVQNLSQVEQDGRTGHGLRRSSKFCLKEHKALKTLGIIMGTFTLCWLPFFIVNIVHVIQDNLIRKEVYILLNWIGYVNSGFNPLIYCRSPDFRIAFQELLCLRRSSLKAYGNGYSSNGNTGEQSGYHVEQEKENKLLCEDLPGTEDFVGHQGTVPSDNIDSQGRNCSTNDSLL
Six1-Eya2 blk: blocks human Six1 binding to Eya2; Q15475+O00167; AlphaScreen GST-Six1/His-Eya2 binding, biochemical; active compounds read low; activity change, % (concentration not given with the values); 360,000 tested, 0.56% active; in the data active = activity change below about -65%; inconclusive = mostly about -30% to -63%
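Compounds are tested against tagged Six1 and Eya2 proteins bridged by glutathione donor and nickel acceptor beads; after a one-hour incubation at 37 °C without light, AlphaScreen emission is recorded.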
CtBP-E1A blk: blocks the CtBP interaction with E1A; AlphaScreen GST-E1A/His-CtBP binding, 1536-well; active compounds read low; activity change, % (no concentration beside the values); 340,000 tested, 0.49% active; AID 651724; in the data active = activity change below about -65%; inconclusive = mostly about -30% to -63%
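Protein mix (5X: 125 nM each GST-E1A, His-CtBP) was incubated with pinned compound 2 h at 37 deg C in dark, in 50 mM Tris pH 8.0 buffer with 300 mM NaCl. Glutathione donor and nickel acceptor beads followed; AlphaScreen signal read after 1 h.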
L3MBTL1 inh-2: validation of human L3MBTL1 methyl-lysine binding inhibitors; shares compounds with L3MBTL1 inh-1; L3MBTL1 methyl-lysine binding inhibition, biochemical qHTS; Potency, µM, usual class: inhibitors; 500 tested, 91% active; also: nearly all actives have a fitted effect of over 70% in size
L3MBTL1 ctr: AlphaScreen signal inhibition, L3MBTL1 hit counter-screen. shares compounds with L3MBTL1 inh-1. Potency, µM (titrated, usually from 57.1 µM), most hits filed as inhibitors. 500 tested, under 10 active. AlphaScreen counterscreen, signal inhibition
Each line names hits and unclear results; the compound was inactive in the other large screens (follow-up assays come after a bar, where shown). Unless noted, calls follow the shape of the dose curve; as a rule, active = well fitted curve in the direction sought with a large enough effect; inconclusive = small, poorly fitted or top-dose-only effect, or another doubt; inactive = no such curve, though single readings can be large; an effect the other way counts as inactive or inconclusive.

CCN(CC)C(=O)[C@H]1CC(CC(=O)NCc2ccc(OC)c(OC)c2)C(=O)N2CCc3c([nH]c4ccc(OC)cc34)[C@]12C (stereo partly specified)	none
Cc1cc(=O)oc2c(CN3CCC(C)CC3)c(O)c(Cl)cc12	L3MBTL1 inh-1 32µM | L3MBTL1 inh-2 11 | L3MBTL1 ctr inactive
COc1cc(-c2cnc3c(NC=O)cc(-c4ccccc4Cl)cn23)cc(OC)c1OC	none (no result: L3MBTL1 inh-1, Eya2 phos inh, B2AR arrestin)
CCOc1ccc(C(=O)NNC(=O)C2CC(=O)N(c3ccc(C)cc3)C2)cc1 (stereo unspecified)	none
O=C(Nc1nc(-c2ccco2)c(-c2ccco2)s1)c1ccc(F)cc1F	L3MBTL1 inh-1 8.9µM, Six1-Eya2 blk inconclusive | L3MBTL1 inh-2 5.3 | L3MBTL1 ctr inactive
CCN(CC)Cc1c(O)c(Cl)cc2c(C)cc(=O)oc12	L3MBTL1 inh-1 22µM | L3MBTL1 inh-2 15 | L3MBTL1 ctr inactive
Cc1ccc(NC2=C/C(=N/S(=O)(=O)c3cccs3)c3ccccc3C2=O)cc1	L3MBTL1 inh-1 inconclusive, Six1-Eya2 blk inconclusive
Cc1ccc(C)c(NS(=O)(=O)c2ccc3[nH]c(=O)oc3c2)c1	L3MBTL1 inh-1 32µM | L3MBTL1 inh-2 27 | L3MBTL1 ctr inactive
CCOC(=O)CNS(=O)(=O)c1cc(-c2nn(C)c(=O)c3ccccc23)ccc1C	L3MBTL1 inh-1 28µM | L3MBTL1 inh-2 inconclusive | L3MBTL1 ctr inconclusive
O=c1c2c3c(sc2[nH]c(=S)n1Cc1ccco1)CCC3	L3MBTL1 inh-1 25µM | L3MBTL1 inh-2 11 | L3MBTL1 ctr inactive
Cc1ccc(C(C)C)cc1OCCCCN1CCCC1	L3MBTL1 inh-1 28µM | L3MBTL1 inh-2 19 | L3MBTL1 ctr inactive
COc1cccc(CNC(=O)[C@@H]2CCCN2C(=O)[C@H]2CCCCN2)c1	none (no result: L3MBTL1 inh-1, Eya2 phos inh, B2AR arrestin)
O=C(Nc1nc(-c2ccco2)c(-c2ccco2)s1)c1cnccn1	L3MBTL1 inh-1 3.5µM, Six1-Eya2 blk inconclusive | L3MBTL1 inh-2 2.7 | L3MBTL1 ctr inactive
Cc1cc(NC(=O)CSCC(=O)Nc2cccc(S(=O)(=O)N3CCCCCC3)c2)no1	none
Cc1ccc(OCC(=O)c2c(N)n(C)c(=O)n(C)c2=O)c([N+](=O)[O-])n1	L3MBTL1 inh-1 7.9µM, Six1-Eya2 blk inconclusive | L3MBTL1 inh-2 0.84 | L3MBTL1 ctr inconclusive
Cc1nn(CCc2nc(-c3ccco3)cs2)c2[nH]c(=O)cc(C(F)(F)F)c12	L3MBTL1 inh-1 35µM | L3MBTL1 inh-2 21 | L3MBTL1 ctr inactive
COc1ccc(C(N)c2nccc3cc(OC)c(OC)cc23)cc1OC (stereo unspecified)	L3MBTL1 inh-1 28µM, Six1-Eya2 blk -75, CtBP-E1A blk inconclusive | L3MBTL1 inh-2 12 | L3MBTL1 ctr inconclusive
C[C@H]1CN([C@@H](C)CO)S(=O)(=O)c2ccc(Br)cc2O[C@H]1CN(C)C(=O)Cc1ccncc1	none (no result: L3MBTL1 inh-1, Eya2 phos inh, B2AR arrestin)
Cc1nc(C)c(C(=O)Nc2ncc([N+](=O)[O-])s2)o1	L3MBTL1 inh-1 40µM | L3MBTL1 inh-2 5.3 | L3MBTL1 ctr inactive
Cc1ccc(S(=O)(=O)N2CCN(C(=O)/C=C/c3ccco3)CC2)cc1	L3MBTL1 inh-1 28µM | L3MBTL1 inh-2 27 | L3MBTL1 ctr inactive
CC(=O)NC(c1cc(F)c2cccnc2c1O)C(C)C (stereo unspecified)	none (no result: Six1-Eya2 blk, CtBP-E1A blk)
Cc1ccc(-c2nn(C)c(=O)c3ccccc23)cc1S(=O)(=O)NCCN1CCOCC1	none
O=C(CSc1cccc2cccnc12)Nc1ccc(S(=O)(=O)N2CCOCC2)cc1	L3MBTL1 inh-1 22µM, Six1-Eya2 blk -88, CtBP-E1A blk -93 | L3MBTL1 inh-2 inconclusive | L3MBTL1 ctr inconclusive
Oc1ccccc1N=Cc1c(O)ccc2ccccc12	L3MBTL1 inh-1 28µM, Eya2 phos inh inconclusive | L3MBTL1 inh-2 6 | L3MBTL1 ctr inactive
NC(=S)N=Nc1c(O)[nH]c2c(Br)cc(Br)cc12	none
COCCCNC(=O)/C(C#N)=C/c1ccc(OCC(=O)O)c(OC)c1	L3MBTL1 inh-1 3.5µM, Six1-Eya2 blk inconclusive | L3MBTL1 inh-2 2.1 | L3MBTL1 ctr inconclusive
Cn1c2c(c(=O)n1-c1ccccc1)CSCC2	none (no result: L3MBTL1 inh-1, Eya2 phos inh, B2AR arrestin, CtBP-E1A blk)
Cc1ccc(S(=O)(=O)N2CCN(C(=O)C3CCN(C(=O)c4ccc(F)cc4)CC3)CC2)c(C)c1	none
COC(=O)c1ccc(OC(=O)c2ccco2)cc1	Six1-Eya2 blk inconclusive
